16 compounds from PubChem BioAssay (Tox21) can be followed below.

Assay [1] in a line: A CellTox Green Cytotoxicity Assay to monitor cytotoxicity in HepG2 cells - 8 hour (AID 1224890). Note: nearly all actives have a fitted effect of over 45% in size. Note: potency is the fitted concentration of half-maximal effect. In a few lines:
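Real-time cytotoxicity: fluorescence of a cell-impermeant cyanine dye binding DNA of dead HepG2 cells, measured repeatedly (0–40 h) during compound exposure at 37 C. Cells seeded 600/well with reagent, dosed after 5 h.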

Assay [2] in a line: qHTS assay to identify small molecule antagonists of the androgen receptor (AR) signaling pathway using the MDA cell line in the presence of 0.5 nM R1881 - cell viability counter screen (AID 1259242). Note: nearly all actives have a fitted effect of over 45% in size. Note: potency is the fitted concentration of half-maximal effect. In a few lines:
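Live-cell protease activity was measured by CellTiter-Fluor fluorescence after 30 min. Before that, MDA-kb2 MMTV-luciferase cells had 16 hr at 37C without CO2, exposed to test compounds and 0.5 nM R1881 final.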
Background: In qHTS, concentration-response curves come from the screen itself.

The nature of assay [3]: qHTS assay to identify small molecule phospholipidosis (PLD) inducers (AID 1259344; active = well fitted curve in the direction sought with a large enough effect; an effect the other way counts as inactive or inconclusive). In a few lines: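 Image-based: LipidTOX Red pit count/intensity per well and per cell; HepG2, 24 h compound at 37 C, PFA fixation, Hoechst counterstain.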
A short description of assay [4]: qHTS assay to identify small molecule HDAC inhibitors (AID 1259364). Note: nearly all actives have a fitted effect of over 45% in size. Note: potency is the fitted concentration of half-maximal effect. In a few lines:
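Luminescence read after 30 min room-temperature HDAC-Glo incubation measures cellular class I/II HDAC activity. Compounds were applied for 2 hr at 37 C to HCT-116 wild-type cells seeded the day before.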

The nature of assay [5]: qHTS assay to identify small molecule HDAC inhibitors - cell viability counter screen (AID 1259365). Note: series mostly up to about 92 µM; nearly all actives have a fitted effect of over 50% in size. In a few lines: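 After overnight seeding at 1,500 cells per well, wild-type HCT-116 cultures took up compounds in DMSO for 2hr at 37 C. Viable cell content came from luminescence with CellTiter-Glo.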
The nature of assay [6]: qHTS assay to identify small molecule agonists of the sonic hedgehog signaling (Shh) pathway - cell viability counter screen (AID 1259366). Note: nearly all actives have a fitted effect of over 50% in size. Note: potency is the fitted concentration of half-maximal effect. In a few lines: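 Same-well cytotoxicity read. Gli1-Luc reporter 3T3 cells; compounds 24hr, 37C/5% CO2; CellTiter-Fluor fluorescence.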
Assay [7] in a line: qHTS assay to identify small molecule antagonists of the sonic hedgehog signaling (Shh) pathway - cell viability counter screen (AID 1259367). Note: nearly all actives have a fitted effect of over 55% in size. Note: potency is the fitted concentration of half-maximal effect. A digest of the protocol: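 Tox21 library chemicals were tested on a Gli1-Luc NIH/3T3 clone (2,000 cells/well) stimulated by conditioned medium; viability was quantified as fluorescence from CellTiter-Fluor reagent added at 23 hr.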
A short description of assay [8]: qHTS assay to identify small molecule antagonists of the estrogen receptor alpha (ER-alpha) signaling pathway using the BG1 cell line in the presence of 0.1 nM 17-beta-estradiol - cell viability counter screen (AID 1259241). Note: nearly all actives have a fitted effect of over 40% in size. Note: potency is the fitted concentration of half-maximal effect. In a few lines: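 Estradiol-stimulated (0.1 nM) VM7Luc4E2 cells exposed to compounds 22 hr; viability measured by fluorescence of cleaved CellTiter-Fluor substrate after 30 min.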

The target in assay [9] is Estrogen receptor (Homo sapiens) (UniProt P03372). As to the kind of experiment: qHTS assay to identify small molecule antagonists of the estrogen receptor alpha (ER-alpha) signaling pathway using the BG1 cell line in the presence of 0.1 nM 17-beta-estradiol (AID 1259244). Note: nearly all actives have a fitted effect of over 50% in size. Note: potency is the fitted concentration of half-maximal effect. A digest of the protocol:
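Luciferase luminescence (ONE-Glo, 30 min at room temperature) was read after 22 hr at 37C exposure to compounds plus 17beta-estradiol at 0.1 nM final. Cells were VM7Luc4E2 with endogenous ER-alpha and an ERE-driven luciferase, pre-cultured 5 days in hormone-depleted medium.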

The target of assay [10] is Androgen receptor (Homo sapiens) (UniProt P10275). Nature of the assay: qHTS assay to identify small molecule antagonists of the androgen receptor (AR) signaling pathway using the MDA cell line in the presence of 0.5 nM R1881 (AID 1259243). Note: nearly all actives have a fitted effect of over 50% in size. Note: potency is the fitted concentration of half-maximal effect. In a few lines: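 Luminescent reporter readout (ONE-Glo, 30 min, room temperature) after 16 hr co-treatment of MDA-kb2 cells with test compounds and 0.5 nM R1881 final, at 37C without CO2. The MMTV-driven luciferase responds to both AR and GR.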

Structures are written as SMILES. Records with an inconclusive call do not appear. The source made the active and inactive calls. Unless noted, calls come from the whole dose curve; as a rule, active = well fitted curve in the direction sought with a large enough effect in the repeat runs; inconclusive = weak or mixed curves; inactive = no such curve, though single readings can be large; an effect the other way counts as inactive or inconclusive.

Estrogen receptor (Homo sapiens), sequence (P03372 whole entry, looked up): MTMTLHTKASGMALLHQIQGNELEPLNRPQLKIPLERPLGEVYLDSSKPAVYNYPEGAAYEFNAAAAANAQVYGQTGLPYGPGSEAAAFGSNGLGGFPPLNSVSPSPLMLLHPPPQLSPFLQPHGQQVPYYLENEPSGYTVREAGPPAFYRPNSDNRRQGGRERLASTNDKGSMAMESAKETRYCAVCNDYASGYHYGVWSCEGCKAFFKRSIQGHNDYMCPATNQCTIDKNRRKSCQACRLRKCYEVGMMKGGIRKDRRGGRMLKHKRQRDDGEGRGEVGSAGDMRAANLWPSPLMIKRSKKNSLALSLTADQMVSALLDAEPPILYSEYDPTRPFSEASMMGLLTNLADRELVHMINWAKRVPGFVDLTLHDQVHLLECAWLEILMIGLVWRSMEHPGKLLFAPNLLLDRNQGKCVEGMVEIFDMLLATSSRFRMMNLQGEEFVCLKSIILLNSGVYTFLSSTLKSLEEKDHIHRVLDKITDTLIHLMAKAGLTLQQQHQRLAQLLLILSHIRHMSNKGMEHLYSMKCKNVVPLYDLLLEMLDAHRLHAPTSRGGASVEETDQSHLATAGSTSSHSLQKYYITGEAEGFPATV
Androgen receptor (Homo sapiens), sequence (P10275 whole entry, looked up): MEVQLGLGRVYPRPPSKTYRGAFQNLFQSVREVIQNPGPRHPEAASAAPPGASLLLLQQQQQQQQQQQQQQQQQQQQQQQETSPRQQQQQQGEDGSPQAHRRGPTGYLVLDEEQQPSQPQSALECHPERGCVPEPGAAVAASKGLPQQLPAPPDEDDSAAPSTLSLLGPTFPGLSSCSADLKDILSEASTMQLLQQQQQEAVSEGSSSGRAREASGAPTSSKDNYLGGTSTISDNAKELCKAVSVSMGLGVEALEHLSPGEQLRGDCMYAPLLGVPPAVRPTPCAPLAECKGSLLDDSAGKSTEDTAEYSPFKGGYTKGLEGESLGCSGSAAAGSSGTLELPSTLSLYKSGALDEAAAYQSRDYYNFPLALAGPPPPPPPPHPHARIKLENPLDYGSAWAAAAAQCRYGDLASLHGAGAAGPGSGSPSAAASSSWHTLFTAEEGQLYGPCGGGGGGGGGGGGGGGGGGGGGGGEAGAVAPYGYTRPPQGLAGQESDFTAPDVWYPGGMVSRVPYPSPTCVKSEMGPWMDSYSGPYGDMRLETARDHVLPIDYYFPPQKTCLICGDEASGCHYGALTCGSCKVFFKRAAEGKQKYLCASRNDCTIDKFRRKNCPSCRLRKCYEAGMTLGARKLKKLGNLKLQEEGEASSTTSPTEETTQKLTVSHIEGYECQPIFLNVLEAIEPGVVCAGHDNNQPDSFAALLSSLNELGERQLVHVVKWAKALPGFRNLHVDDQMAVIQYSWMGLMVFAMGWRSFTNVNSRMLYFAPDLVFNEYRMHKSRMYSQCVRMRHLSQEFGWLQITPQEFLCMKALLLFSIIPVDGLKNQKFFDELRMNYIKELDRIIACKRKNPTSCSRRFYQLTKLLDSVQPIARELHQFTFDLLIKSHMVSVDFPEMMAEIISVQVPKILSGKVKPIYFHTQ

On to `CCOC(=O)OC(C)OC(=O)[C@@H]1N2C(=O)[C@@H](NC(=O)[C@H](N)c3ccccc3)[C@H]2SC1(C)C` (stereo partly drawn), for which the Potency entry in [1], in [2], in [3], in assay [4], in assay [5] and in [6] was “inactive” throughout. The Potency result in [7] was “inactive”.
As to `Oc1cc2c(cc1O)[C@H]1c3ccc(O)c(O)c3OC[C@@]1(O)C2`, the Potency entry in assay [1] and in [5] was “inactive” throughout. The Potency was 27.6 µM (active) in assay [8], 55.1 µM (active) in assay [4], 27.6 µM (active) in assay [6] and 27.6 µM (active) in [7].
Regarding `Oc1cccc(O)c1O`, the Potency entry in assay [1], in [2], in assay [9], in assay [3] and in assay [5] was “inactive” throughout. For the same compound, the Potency in assay [7] was 48.1 µM (active).
For the compound `Cc1c(C)c2c(c(C)c1OC(=O)CCC(=O)OCCO)CC[C@@](C)(CCC[C@H](C)CCC[C@H](C)CCCC(C)C)O2`, the Potency result in [1], in [2], in assay [9], in assay [4], in assay [5] and in assay [6] was “inactive” throughout. Further, the Potency result in assay [7] was “inactive”.
Regarding `CCOC(=O)c1ccc(O)c(O)c1`, the Potency entry in assay [8], in assay [2], in [9], in assay [4], in assay [5] and in assay [6] was “inactive” in each case. For the same compound, the Potency entry in assay [7] was “inactive”.
Take `CC(C)COCC(CN(Cc1ccccc1)c1ccccc1)N1CCCC1` (stereo not drawn): the Potency in assay [1] was 23.9 µM (active); in [2], 29.8 µM (active); in assay [9] it was 29.8 µM (active). Also, the Potency entry in assay [3], in [4] and in assay [5] was “inactive” throughout.
Turning to `O=[N+]([O-])c1ccc(O/N=C/c2cc(Br)c(O)c(Br)c2)c([N+](=O)[O-])c1`, the Potency result in [1] and in assay [5] was “inactive” throughout. The Potency in [8] was 24.2 µM (active); in [9] it was 30.5 µM (active).
With `Cc1cc2c(OCC(CNC(C)(C)C)OC(=O)c3ccccc3)cccc2[nH]1` (stereo not drawn), the Potency result in assay [1], in assay [8], in [9], in [3], in [4] and in assay [5] was “inactive” in each case. In addition, the Potency entry in assay [6] and in assay [7] was “inactive” each time.
As to `O=c1cc(-c2ccccc2)oc2cc(O)cc(O)c12`, the Potency entry in assay [1], in assay [2], in assay [10] and in [5] was “inactive” each time. The Potency in assay [4] was 6.86 µM (active); in [6], 48.6 µM (active); in assay [7], 61.1 µM (active).
For the compound `CCCC(C(=O)OCCN(CC)CC)(c1ccccc1)c1ccccc1`, the Potency entry in [1], in assay [8], in [4], in assay [5] and in assay [7] was “inactive” in each case.
As to `CC(C)=CCC/C(C)=C/CC/C(C)=C/C(=O)OCC(=O)[C@@]1(O)CC[C@H]2[C@@H]3CCC4=CC(=O)C=C[C@]4(C)[C@H]3[C@@H](O)C[C@@]21C`, the Potency entry in assay [1], in assay [10], in assay [6] and in [7] was “inactive” in each case.
On to `Oc1ccc(Cl)c2cccnc12`, for which the Potency result in assay [1], in assay [8], in [3], in assay [4] and in assay [5] was “inactive” throughout. The values for the Potency in assay [10], in [9] and in [7] were 10.6 µM (active), 21.1 µM (active) and 3.35 µM (active), respectively.
Turning to `O=C1c2ccccc2C(=O)C1c1nc2ccccc2c(Br)c1O`, the Potency result in assay [8], in assay [5], in [6] and in assay [7] was “inactive” throughout. For the same compound, in assay [4], the Potency is 27.3 µM (active).
Turning to `CN1C(=O)N(c2ccccc2Br)Cc2cnc(Nc3ccc4c(c3)OCC(CO)O4)nc21` (stereo not drawn), the Potency entry in [1], in assay [4] and in assay [5] was “inactive” in each case. The values for the Potency in assay [9], in assay [6] and in assay [7] were 48.6 µM (active), 0.193 µM (active) and 1.72 µM (active), respectively.
As for `O=C(OCC(O)CO)c1ccccc1Nc1ccnc2cc(Cl)ccc12` (stereo not drawn), the Potency entry in [8], in assay [2], in assay [3], in assay [4] and in [5] was “inactive” each time. The Potency in assay [6] and in [7] was 29.8 µM (active) in each case.
In the case of `Nc1nnc(-c2ccc([N+](=O)[O-])o2)o1`, the Potency entry in [1] and in [4] was “inactive” in each case. The Potency is 61.1 µM (active) in assay [8], 54.5 µM (active) in assay [9] and 27.3 µM (active) in [7].
